Inconclusive results are not listed. A number with no mark means an inactive call. Calls of active or inactive are those of the source. The call rests on the fitted dose curve; in most records, active means well fitted activation curve with a large enough effect; inconclusive means small, poorly fitted or top-dose-only effect, or another doubt; inactive means no such curve, though single readings can be large or run the other way.
Potency means the concentration at half of the fitted maximal effect.

For the assay, the target named is Rap guanine nucleotide exchange factor 3 (Homo sapiens) (UniProt O95398). The assay can be described thus: Counterscreen qHTS for agonist of cAMP-regulated guanine nucleotide exchange factor 3 (EPAC1) (AID 1645889). Further: nearly all actives have a fitted effect of over 40% in size. On activation: % of control where 0% means no effect. Conditions: EPAC1 Rap1B-BODIPY-GDP exchange, fluorescence; series mostly up to 154 µM; activation: at the top concentration. The text has this: Assay Provider (PI): Xiaodong Cheng Ph.D. The University of Texas Medical Branch, […], TX MLPCN Grant: NS066510 In multi-cellular eukaryotic organisms, the effects of cAMP are transduced by two ubiquitously-expressed intracellular cAMP receptors, the classic protein kinase A/cAMP-dependent protein kinase (PKA/cAPK) and the more recently discovered exchange protein directly activated by cAMP/cAMP-regulated guanine nucleotide exchange factor (EPAC/cAMP-GEF). Both PKA and EPAC are ubiquitously expressed in all tissues, and an increase in intracellular cAMP levels will lead to the activation of both PKA and EPAC. Therefore, careful dissections of the individual role and relative contribution of EPAC and PKA within the overall cAMP signaling in various model systems are critical for further elucidating the mechanism of cAMP signaling. To date no EPAC-specific antagonists and agonist, as well as isoform-specific agonists have been reported, and developing EPAC-specific pharmacological probes to determine the physiological functions that EPAC play in the overall cAMP-mediated signaling remains a major challenge within the research field. Furthermore, identified regulators of EPAC may lead to new mechanism-based therapeutic strategies specifically targeting the EPAC / cAMP-signaling components as EPAC has been implicated to play important roles in major human pathological conditions such as diabetes, heart disease, and cancer. This qHTS will be used to screen the Molecular Libraries Small Molecule Repository (MLSMR) as a concentration-titration series using the NCGC unique quantitative screening (qHTS) platform to find activators for EPAC1. In addition, this assay will also be used as a counterscreen for the EPAC2 qHTS. This fluorescent based assay is developed and validated for EPAC1 that measures exchange using EPAC effector Rap1 complex with BODIPY-GDP, a GDP analog with a tethered fluorophores. Activators are identified by monitoring the change in fluorescence signal as the exchanged free BODIPY-GDP has a reduced fluorescence compared to Rap1-bound BODIPY-GDP. Increase in signal (activation) is the desired outcome for the EPAC1 agonist while no activity in this assay is desired for the EPAC2 agonist counterscreen. Reference: [1] de Rooij, J., Zwartkruis, F. J., Verheijen, M. H., Cool, R. H., Nijman, S. M., Wittinghofer, A., and Bos, J.L. (1998) Nature 396, 474-477. Kawasaki, H., Springett, G. M., Mochizuki, N., Toki, S., Nakaya, M., Matsuda, M., Housman, D. E., and Graybiel, A. M. (1998) Science 282, 2275-2279.
EPAC1 Counterscreen PROTOCOL TABLE SEQUENCE No. (e.g., 1, 2, 3, etc.); […] (e.g., Cells, Incubation, Reagent, etc.); VALUE and DESCRIPTION. 1. Reagent. 3 uL. [1x] 250 nM Rap1B-BODIPY-GDP, and 50 uM GDP. 2a. Compound. 23 nL. Control 6,572 uM cAMP (working concentration). 2b, 2c. Compound. 23 nL. Control activator and inhibitor; 234 - 30,000 uM cAMP and 16.4 - 10,000 uM. 2d. Compound. 46 nL. MLSMR follow-up library; 0.64 - 10,000 uM. 3. Time. 15 sec, 1000rpm. Centrifuge. 4. Time. 5 min. Incubation at room temperature. 5. Detector. Fluorescence. (Read 1), Ex/Em = 480 nm / 540 nm. 6. Time. 30 min. Incubation at room temperature. 7. Detector. Fluorescence. (Read 2), Ex/Em = 480 nm/ 540 nm. 8. Reagent. 1uL. Dispense either [4x] 10 uM cAMP or buffer. 9. Time. 15 sec, 1000 rpm. Centrifuge. 10. Time. 5 min. Incubation at room temperature. 11. Detector. Fluorescence. (Read 3), Ex/Em = 480 nm / 540 nm. 12. Time. 30 min. Incubation at room temperature. 13. Detector. Fluorescence. (Read 4), Ex/Em = 480 nm / 540 nm. NOTES (numbers refer to Sequence numbers above; values are from representative experiments) 1. Medium-binding black solid-bottom Greiner plates (789176-F). Dispense 3 uL of [1x] 250 nM Rap1B-BODIPY-GDP, and 50 uM GDP into columns 1 to 48. 2a. Control compound cAMP (6,572 uM, column 3, rows 1 to 32) single pin-transferred for a [final] of 50 uM. 2b. […]
(The purpose of a counterscreen is to sort out artefacts and off-target activity.)
Turning to `COc1ccc(-c2cc(C(F)(F)F)nc(SCC(=O)NCCc3ccccc3)n2)cc1OC`, the “activation” value is 15.9%.
Still for that read-out and setting: next, `COc1ccc(C(=O)c2ccccc2)c2c(O)ccc(C(=O)c3ccccc3)c12`: 18.6%; `CC(OC(=O)CCN1C(=O)C2CC=CCC2C1=O)C(=O)Nc1cccc(C#N)c1` (stereo not given): 3.18% [at 30.8 µM].
As for `CC(=O)Nc1ccc(C=NNc2ccc(S(=O)(=O)Nc3ccccc3C(=O)O)cc2[N+](=O)[O-])cc1`, the activation was 13.4% [at 30.8 µM].
The same measure, in the same setting: the figure for `CCOc1ccc(Oc2ccccc2NC(=O)CN2C(=O)NC3(CCCC3)C2=O)cc1` is 10.7% [at 30.8 µM].
`Cc1ccc2c(c1)C=CC(C#N)N2C(=O)c1ccccc1` (stereo not given): the “activation” value is 29.2%.
In the case of `CCc1ccccc1N(CC(=O)NCCc1ccccc1)C(=O)CCC(=O)Nc1ccccn1`, the “activation” value was 16.5%.
On the same count and under the same terms, next, `Cc1ccccc1C(=O)/C(C#N)=N/Nc1c(C)n(C)n(-c2ccccc2)c1=O`: -314%.
On the same count and under the same terms, next, `NNc1nc2c(Cl)ccc(Cl)c2s1`: 14.6%; `CC(Sc1nncn1C)C(=O)Nc1nnc(C(C)C)s1` (stereo not given): 3.18%.
The same measure, in the same setting: the figure for `CCc1cccc2cc3c(N)c(C(=O)Nc4ccc(S(=O)(=O)N5CCCC5)cc4)sc3nc12` is 4.84%; for `O=[N+]([O-])c1cc([N+](=O)[O-])c2nonc2c1Nc1ccc(O)cc1` it is 1.09%.
Consider `Cc1nc2cc(NC(=O)CCS(=O)(=O)c3ccccc3)ccc2s1`, for which the activation is 14.1% [at 30.8 µM].
On the same count and under the same terms, the figure for `CCc1nnc(NS(=O)(=O)c2ccc(Nc3ccc([N+](=O)[O-])c4nonc34)cc2)s1` is 0.652%.
`O=C(CCC1CCCC1)Nc1ccc([N+](=O)[O-])cn1`: the “activation” value is 25.4%.
Same read-out and setting: the figure for `COc1cc(O)cc(O)c1C(=O)/C=C/c1ccccc1` is -12.4%; for `O=C(COC(=O)c1ccc(O)cc1O)Nc1nnc(-c2ccccc2)o1` it is 1.81%; for `CCOC(=O)c1sc2nc(-c3ccco3)c3c(c2c1N)CC(C)(C)OC3` it is 25.5% [at 30.8 µM].
Same read-out and setting: the figure for `COC(=O)c1sccc1NS(=O)(=O)c1ccccc1[N+](=O)[O-]` is 33.8% [at 30.8 µM]; for `COc1ccccc1C1SCCN1S(C)(=O)=O` (stereo not given) it is 4.5%; for `COc1cc(C2c3c(oc4ccccc4c3=O)C(=O)N2c2nc(C)c(C)s2)ccc1O` (stereo not given) it is 13.8%.
Still for that read-out and setting: next, `CC(=O)NC(C)c1nc2ccccc2n1Cc1ccccc1Cl` (stereo not given): 10.6%.
Take `C=CCSc1nc(-c2ccc(OC)cc2)c(C#N)c(=O)n1CC=C`: the activation was -17.1% [at 30.8 µM].
`NNC(=O)c1cccc(COCC(F)(F)C(F)F)c1`: the “activation” value is 9.65%.
Same read-out and setting: the figure for `CCOC(=O)Cn1c(=O)oc2cc(S(=O)(=O)Nc3c(C)cc(C)cc3C)ccc21` is 25.1% [at 30.8 µM].
As for `N#C/C(=C/c1ccc(N2CCOCC2)o1)c1nc2ccccc2[nH]1`, the Potency is 63.1 µM (active).
`C/C=C/C(=O)N1c2ccc(C)cc2C(C)=CC1(C)C`: the “activation” value was 4.15%.
Still for that read-out and setting: next, `O=C(O)COc1ccc(NC(=O)C(c2ccccc2)c2ccccc2)cc1`: 13%.
Same read-out and setting: the figure for `COc1ccccc1Sc1nc(-c2ccccc2)ncc1OC` is 18.8% [at 30.8 µM]; for `O=C(O)c1ccccc1NS(=O)(=O)c1ccc(N/N=C/c2ccc(O)c(O)c2)c([N+](=O)[O-])c1` it is 24.6% [at 30.8 µM].
Same read-out and setting: next, `CC1CCN(C(=O)CSc2nnc(CN3CCOCC3)n2-c2ccccc2)CC1`: -3.09%; `Cc1ccc(S(=O)(=O)N2CCCCC2)cc1C(=O)NCCC1=CCCCC1`: 7.26%.
Consider `Cc1ccc(Cl)cc1NC(=O)c1ccccc1OCC(=O)Nc1ccc(Cl)cc1`, for which the activation was 12.9% [at 30.8 µM].
Take `CCN1C/C(=C/c2ccc(N3CCOCC3)cc2)C(=O)/C(=C/c2ccc(N3CCOCC3)cc2)C1`: the Potency is 39.8 µM (active).
For `CCOc1ccc(NC(=O)CN(C)C(=O)c2cc3c(s2)CCC3)cc1OCC`, the “activation” value is 3.28%.
Still for that read-out and setting: the figure for `CN(Cc1ccccc1N1CCCC1)C(=O)c1cc2cc(Cl)ccc2o1` is 23.1%.
The same measure, in the same setting: the figure for `Cc1onc(-c2c(F)cccc2Cl)c1C(=O)OCC(=O)N(C)c1ccccc1` is 12.2% [at 30.8 µM]; for `O=C(N/N=C/c1c(O)n(-c2ccccc2Cl)c(=O)c2ccccc12)c1cccnc1` it is 10.1%.
Still for that read-out and setting: next, `CCN(CC)c1nc(C)nc2c1sc(=S)n2C`: -1.38%; `Cc1ccn2cc(CNC(=O)c3cccs3)nc2c1`: 6.39%.

Values taken from PubChem BioAssay (NCATS).
